# Rows were chosen to be rich in hits. Some 17% of all compounds tested hit in one or more screens of this group.
# TDP1 cell CPT: growth inhibition of DT40 Tdp1-/-;hTDP1 cells with camptothecin (screen for TDP1 inhibitors); 420,000 tested, 12% active; AID 686979; Potency, µM (top dose mostly 46.2 µM), for the others: top-dose activity change, negative = growth inhibition, hits mostly inhibitors; chicken DT40 Tdp1-/-;hTDP1 cells + 20 nM CPT, ATP luminescence, 48 h; note: % is set by controls: 0 for no effect and ±100 for the full control effect; nearly all actives have a fitted effect of over 55% in size
#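 Chicken DT40 Tdp1-/- cells stably complemented with human TDP1 were seeded at 400 cells/well in medium containing 20 nM camptothecin, exposed to pin-transferred compounds, and grown at 37 °C for at least 48 hr. Viability was read as ATP luminescence.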
# ATXN viability: viability counter-screen for ATXN expression inhibitors | S2 cells (HEK-293 line with an ATXN2-luciferase reporter) viability, CellTiter-Fluor protease fluorescence, 24 h | Potency, µM (top dose mostly 56.7 µM), usual class: cytotoxic | 400,000 tested, 0.49% active; note: nearly all actives have a fitted effect of over 40% in size
# HepG2 tox: counter-screen for TGF-b inhibitors: cytotoxicity in HepG2 cells | Potency, µM (doses to about 46.1 µM), inactives show at the top dose activity change, negative = cytotoxicity, most hits filed as cytotoxic | HepG2 CAGA-GFP viability, ATP luminescence, 18 h | 410,000 tested, 0.76% active
#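 HepG2 CAGA-GFP cells (1000/well, DMEM with 1% FBS) received compound, then TGF-beta at 500 pg/mL final, and were incubated 18 hours at 37 degrees C. Viability was read by CellTiter-Glo luminescence. Media-only wells were set as complete cell-killing and DMSO as no toxicity.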
# ATXN2 expr inh: ATXN2 expression inhibition | HEK-293 ATXN2-luciferase reporter, luminescence, 24 h | Potency, µM (highest dose often 57 µM), for inactives: top-dose activity change, negative = inhibition, usual class: inhibitors | 360,000 tested, 0.72% active | AID 1745845; note: % is set by controls: 0 for no effect and ±100 for the full control effect; nearly all actives have a fitted effect of over 55% in size
#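 qHTS (up to 57 uM final) was run with 24 h compound exposure of reporter cells at 37 °C. Each well was multiplexed: SteadyGlo luminescence measured ATXN2-luciferase expression after a fluorogenic Gly-Phe-AFC viability readout (25 uM final).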
# TGFb SMAD3 inh: inhibitors of TGF-b signaling; HepG2 CAGA-GFP TGF-b/SMAD3 reporter, GFP fluorescence, 18 h; TGF-beta stimulated, 500 pg/mL final; Potency, µM (titrated, usually from 46.1 µM), without a hit: at the highest dose activity, negative = inhibition, hits mostly inhibitors; 410,000 tested, 1.2% active; note: % is set by controls: 0 for no effect and ±100 for the full control effect; nearly all actives have a fitted effect of over 65% in size
#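 GFP signal (ex488/em500-530) from TGF-beta-stimulated HEPG2 CAGA-GFP cells, 500 pg/mL final, 18 h at 37 degrees C in DMEM plus 1% FBS, normalized to unstimulated and DMSO-stimulated controls.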
# TDP1 cell noCPT: qHTS for Inhibitors of human tyrosyl-DNA phosphodiesterase 1 (TDP1): qHTS in cells in absence of CPT; DT40 Tdp1-/- hTDP1 cells, no CPT, ATP luminescence, 48 h; Potency, µM (titrated, usually from 46.2 µM), for the others: at the highest dose activity change, negative = growth inhibition, actives largely listed as inhibitors; 420,000 tested, 15% active; note: % is set by controls: 0 for no effect and ±100 for the full control effect; nearly all actives have a fitted effect of over 55% in size
#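 Stably hTDP1-transfected Tdp1-null chicken DT40 cells were treated with library compounds minus camptothecin and grown for at least 48 hr at 37 °C, after which cellular ATP was quantified by luminescence.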
# * hit, by the source's call; i = inactive; ? = inconclusive; . = no result shown; [ ] = another dose, or the depositor's remark. Calls come from the whole dose curve; as a rule, active = well fitted curve in the direction sought with a large enough effect; inconclusive = small, poorly fitted or top-dose-only effect, or another doubt; inactive = no such curve, though single readings can be large; an effect the other way counts as inactive or inconclusive. Potency is the fitted concentration of half-maximal effect.
SMILES,TDP1 cell CPT,ATXN viability,HepG2 tox,ATXN2 expr inh,TGFb SMAD3 inh,TDP1 cell noCPT
CN(C)c1cccc(-c2nnc(SCC(=O)NCc3ccco3)n2C)c1,-10%,.,11%,.,-1%,0%
COC(=O)C1C2CC3c4[nH]c5cc(OC)ccc5c4CCN3CC2CC(OC(=O)c2cc(OC)c(OC)c(OC)c2)C1OC (stereo not given),?,.,.,-22%,.,?
Cc1cc(C)c2nc(Nc3nc(CSc4nc5ccccc5[nH]4)cc(=O)[nH]3)nc(C)c2c1,-25%,i,-21%,-30%,-5%,?
O=C(CSc1n[nH]c(=O)n1C1CC1)c1ccc2c(c1)OCCO2,-25%,i,-2%,64%,-19%,?
Cc1c(C(=O)NCC2Cc3cccc(-c4cncnc4)c3O2)c(-c2ccccc2)nn1-c1ccccc1 (stereo not given),-8%[9.04 µM],i,.,.,.,-16%
COc1ccc(CCNC(=O)C(=O)NCC2CCCN2S(=O)(=O)c2ccc(OC)cc2)cc1 (stereo not given),?,?,-6%,-2%,-5%,?
Cc1ccc(C)c(NC(=O)NCc2ccccn2)c1,-1%,i,0%,5%,5%,9%
COc1ccc(-c2ccc(NS(=O)(=O)c3ccc(F)c(C(F)(F)F)c3)cc2)nn1,?,i,-15%,-11%,0%,?
O=C(CCc1c[nH]c2ccccc12)N/N=C/c1ccc2c(c1)OCO2,-13%,i,-8%,-21%,-9%,23µM*
Cc1ccc(Nc2c(-c3ccco3)nc3ccccn23)cc1,-14%,i,-36%,11%,0%,?
C=CCS/C(=N\n1cnc2ccccc2c1=O)N1CCCCC1,26µM*,i,-1%,36%,?,18µM*
OC1(c2cccnc2)CCN(Cc2ccc3c(c2)CN(Cc2ccc(Cl)cc2)CCO3)CC1,-14%[9.04 µM],i,.,.,.,-23%
O=C(C[C@H]1C(=O)N(c2ccccc2)C[C@@H]1Cc1ccccc1)Nc1ccc(Br)cc1,13µM*,i,-38%,-24%,-5%,9.2µM*
Cc1cc(C(O)c2ncc(-c3ccc(Oc4ccccc4)cc3)[nH]2)ccc1F (stereo not given),18µM*,?,-102%,?,?,?
CC(SC(C)C(=O)NN=Cc1cccc(Cl)c1)C(=O)NN=Cc1cccc(Cl)c1 (stereo not given),?,i,-31%,?,0%,16µM*
COc1ccc(CNC(=O)c2cc(-c3cccc(Cl)c3)on2)cc1,?,?,-34%,-16%,-25%,-29%
COc1cc(/C=C2\SC(=S)N(NC(=O)c3ccc(O)c(OC)c3)C2=O)ccc1O,-15%,?,-21%,76%,27%,-7%
COc1ccc(C(O)c2cnc(C)n2Cc2ccccc2)cc1 (stereo not given),?,i,6%,.,12%,18µM*
COc1ccc(OCC(=O)Nc2ccc3c(c2)nc(CCN2CCN(c4ccccn4)CC2)n3C)cc1,18µM*,?,-9%,.,-11%,?
CCCCCCN1C[C@H](O)[C@@H](n2cc(C3CC3)nn2)C[C@@H]1c1ccc(C)cc1,?,?,-40%,?,?,26µM*
CC(=O)OC1CC[C@@]2(C)C(CC[C@@]3(C)C2CC=C2C4CC(C)(C)CC[C@]4(C(=O)O)CC[C@@]23C)C1(C)C (stereo not given in full),-2%,.,.,.,.,-4%
CCOc1ncccc1C(=O)NCC(c1ccccc1)N(C)C (stereo not given),?,i,-10%,-6%,-3%,1%
O=S(=O)(/C=C/c1ccccc1)Oc1ccccc1,26µM*,i,-5%,-6%,?,16µM*
CC(=O)Nc1ccc(S(=O)(=O)NCCC(=O)N2CCC(Cc3ccccc3)CC2)cc1,?,i,-6%,-16%,-26%,?
O=C(CSc1nnc(-c2ccccc2)c(-c2ccccc2)n1)N1CCc2ccccc21,16µM*,i,-2%,-2%,-2%,?
SMILES,TDP1 cell CPT,ATXN viability,HepG2 tox,ATXN2 expr inh,TGFb SMAD3 inh,TDP1 cell noCPT
COc1ccc(OC)c(NC(=O)Nc2nc(C(N)CCc3ccccc3)cs2)c1 (stereo not given),7.3µM*,.,16µM*,?,?,9.2µM*
COc1cc(C(=O)NCC(=O)NCCCSc2ccccc2)cc(OC)c1OC,?,i,-13%,-7%,-16%,-17%
Cc1ccc(N/C(=C\C(=O)c2ccccc2)C(=O)O)cc1,-8%,i,8%,.,-13%,-8%
CC(C)(CN1CCCC1)NS(=O)(=O)c1ccc(Cl)cc1,3%,i,-3%,-9%,6%,-23%
Cc1ccc(S(=O)(=O)N2CC3(O)CN(C(=O)OC(C)C)N(C(=O)OC(C)C)CC3(OC(=O)Nc3c(C)noc3C)C2)cc1 (stereo not given),?,?,-1%,4%,6%,?
Cc1cc(NC(=O)c2ccc(OCC3CCCO3)cc2)ccc1Br (stereo not given),21µM*,i,-27%,.,-9%,15µM*
CCOc1ccc(C2C3=C(CC(C)(C)CC3=O)N(CCCOC)C3=C2C(=O)CC(C)(C)C3)cc1OC,-15%,?,0%,.,-10%,4%
COc1ccccc1NC(=O)c1cnc(SCC(=O)NCC2CCCO2)n(C)c1=O (stereo not given),10µM*,i,-29%,-21%,?,?
COCCSc1ncnc2c1oc1nc3c(cc12)COC(C)(C)C3,-28%,i,-41%,.,-27%,?
Cc1ccc(S(=O)(=O)N2CCCN(Cc3nc4ccccc4c(=O)[nH]3)CC2)cc1,?,i,-13%,-7%,8%,?
Cc1c(C)n(Cc2ccc(F)cc2)c2ccc(C(=O)NCCCN3CCOCC3)cc12,?,?,-23%,?,-26%,16µM*
COCCSc1nnc(NC(=O)CCS(=O)(=O)c2ccccc2)s1,7.3µM*,i,-25%,38%,?,13µM*
CCOc1cccc(-c2c(C(=O)N/N=C/c3ccoc3)nnn2-c2nonc2N)c1,?,?,-18%,-3%,-2%,-23%
Cc1cc(C)cc(NC(=O)CN(C)S(=O)(=O)c2ccc3[nH]c4c(c3c2)CCCC4)c1,?,?,-31%,?,?,?
COc1ccccc1-c1nnc(-c2ccc(N3CCOCC3)cc2)o1,?,i,-23%,34%,-8%,21µM*
CCCn1c(/C=N/Nc2nc3ccccc3[nH]2)nc2ccccc21,?,.,-19%,?,?,?
Cc1cccc(C(=O)NC(C(=O)Nc2nc(-c3ccccn3)cs2)C(C)C)c1 (stereo not given),13µM*,?,-6%,.,?,12µM*

# From PubChem
